# According to PubChem BioAssay (NCATS):
# Inconclusive results are not listed. Calls of active or inactive are those of the source. Calls follow the shape of the dose curve; as a rule, active = well fitted curve in the direction sought with a large enough effect in the signal ratio (not every such curve was filed as active); inconclusive = small, poorly fitted or top-dose-only effect, or effect the other way, or a change in a side signal; inactive = no such curve, though single readings can be large or run the other way; the % refers to the signal ratio.
# Biological target: Tyrosine-protein phosphatase non-receptor type substrate 1 (Homo sapiens) + Leukocyte surface antigen CD47 (Homo sapiens) (UniProt P78324+Q08722)
# Sequence (P78324 whole entry, looked up): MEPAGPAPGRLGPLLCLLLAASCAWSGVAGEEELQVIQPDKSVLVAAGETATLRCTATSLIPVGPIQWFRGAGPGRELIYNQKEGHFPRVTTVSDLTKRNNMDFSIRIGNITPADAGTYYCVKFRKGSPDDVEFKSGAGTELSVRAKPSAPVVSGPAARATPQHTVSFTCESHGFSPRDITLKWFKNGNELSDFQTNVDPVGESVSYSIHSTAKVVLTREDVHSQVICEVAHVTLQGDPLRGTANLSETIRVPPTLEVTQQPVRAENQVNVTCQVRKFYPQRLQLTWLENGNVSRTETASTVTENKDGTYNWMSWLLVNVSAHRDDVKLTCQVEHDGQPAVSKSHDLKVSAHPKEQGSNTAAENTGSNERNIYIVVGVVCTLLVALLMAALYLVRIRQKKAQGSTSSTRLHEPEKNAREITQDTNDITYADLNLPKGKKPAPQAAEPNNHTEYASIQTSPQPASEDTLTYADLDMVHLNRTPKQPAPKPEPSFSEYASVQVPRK
# Sequence (Q08722 whole entry, looked up): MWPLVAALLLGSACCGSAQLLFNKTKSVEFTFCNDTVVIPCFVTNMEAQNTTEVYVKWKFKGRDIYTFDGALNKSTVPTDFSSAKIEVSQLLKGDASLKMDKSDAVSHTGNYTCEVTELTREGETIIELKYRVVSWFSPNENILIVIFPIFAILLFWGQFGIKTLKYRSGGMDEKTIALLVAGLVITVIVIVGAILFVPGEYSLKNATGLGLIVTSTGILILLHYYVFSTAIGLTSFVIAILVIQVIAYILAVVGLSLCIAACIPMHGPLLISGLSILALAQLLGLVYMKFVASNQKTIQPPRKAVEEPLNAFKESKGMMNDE
# Experiment: CD47-SIRPalpha protein protein interaction - HTRF assay qHTS validation (AID 1347058)
# Conditions: TR-FRET HTRF CD47-His / biotin-SIRPalpha binding, ratio 665/615; series mostly up to 38.3 µM
# Description: SIRPalpha is a myeloid cell expressed immunomodulatory receptor that binds the tumor expressed immune checkpoint CD47. Therapeutic disruption of this interaction leads to immune-mediated tumor rejection. This assay was used to quantitate CD47-SIRPalpha binding biochemically and evaluate chemical libraries for novel CD47-SIRPalpha inhibitors. To recapitulate the biological interaction of CD47 and SIRPalpha, we designed expression constructs to produce their recombinant, soluble, extracellular interaction domains. CD47 was produced with an N-terminal 6His tag. SIRPalpha was produced with an N-terminal Avi-Tag for site-specific biotin incorporation. The CD47-SIRPalpha interaction was measured by TR-FRET using affinity tag linked reagents (anti-6His-Eu donor and streptavidin-XL665 acceptor). SIRPalpha without biotin incorporation was used as a positive control inhibitor.
# SEQUENCE No. (e.g., 1, 2, 3, etc.); […] (e.g., Cells, Incubation, Reagent, etc.); VALUE and DESCRIPTION.
# 1a. Reagent. 3 uL CD47-His (12.5 nM) and Anti-His Eu Donor reagent (0.7 nM) added to respective wells in Assay buffer; white/solid bottom high base, med bind 1536-well plates (Greiner 789075)
# 1b. Reagent. 2 uL Assay buffer negative control for background fluorescence
# 2. Reagent. 23 nL library compounds (7-pt, 1:4 intraplate titration series) or DMSO control transferred by Pin Tool
# 3. Centrifuge. Centrifuge plate for 30 s at 1000 RPM
# 4. Incubation.#Incubate reagents at room temperature for 30 min, protected from light
# 5. Reagent. 2 uL SIRPalpha-biotin (100 nM) in Assay buffer
# 6. Incubation.#Incubate reagents at room temperature for 30 min, protected from light
# 7. Reagent. 1 uL SAV-XL665 (85 nM) acceptor reagent added to respective wells
# 8. Centrifuge. Centrifuge plate for 30 s at 1000 RPM
# 9. Incubation. Incubate reagents at room temperature for 30 min, protected from light
# 10. Detector. Measure Top TR-FRET on EnVision (Eu/APC filter set); calculate ratio Ch1/Ch2
# 1. Assay buffer composition.#Phosphate buffered saline (PBS; 10 mM Phosphate, 137 mM NaCl, and 2.7 mM KCl; pH 7.4), 0.05% IGEPAL CA-630
# 2. 23nL of […] library compounds (7 plates) or DMSO vehicle control transferred to 9 Greiner white/solid bottom high base, TC plates in 7 interplate 1:5 titrations (see Yasgar, A. et al. 2008) with Pintool. Two of the 9 plates are DMSO-only in compound field at beginning and end of compound library-treated plates.
# 10. Detector settings#Mirror = LANCE/DELFIA Dual Enh; Ex. Filter = UV2[TRF] 320; Em. Filter = APC 665; 2nd Em. Filter = Europium 615; Measurement h = 6.5; Ex. light (%) = 100; Delay = […]; Window t = 100 us; No. Seq. windows = 1; Time between flashes = 2000us; No. of flashes = 100; No. of flashes for 2nd detector = 100; Calculation: "Ratio Ch1/Ch2"
row,SMILES,outcome
1,CCN(CC)CCNC(=O)c1ccc(NS(C)(=O)=O)cc1,inactive
2,CC(C)N(CCC(=O)c1ccc2ccccc2c1)Cc1ccccc1,inactive
3,Cc1nn(-c2ccccc2)c(C)c1/C=N/N1CCN(Cc2ccccc2)CC1,inactive
4,Nc1ncnc2n[nH]c(Nc3ccc(F)cc3)c12,inactive
5,C[N+](C)(C)CCO,inactive
6,Brc1ccc([C@H]2CN3CCSC3=N2)cc1,inactive
7,Clc1ccc2c(c1)N=C(N1CCNCC1)c1ccccc1N2,inactive
8,COC(=O)C1=CO[C@@H](O)[C@@H]2C(CO)=CC[C@H]12,inactive
9,N[C@@H](Cn1ccc(=O)c(O)c1)C(=O)O,inactive
10,NC(N)=NCCCCN=C(N)N,inactive
11,COc1ccccc1N1CCN(CCN2C(=O)CC3(CCCC3)CC2=O)CC1,inactive
